# Measured values from the supplement of paper PMC10105736.
# A number with no mark means an inactive call.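 The calls were made as follows: active = MAPPIT score above the 99th percentile of random reference set scores in the same batch; inactive = at or below it.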
# What was measured:
# Assay in all cases: MAPPIT interaction score (arbitrary units); higher = stronger binary interaction signal, active = hit call of the paper
# Act57B = conditions: MAPPIT configuration: N-N; pair source set: screen_1
# Protocol: (§1)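 MAPPIT in HEK293T cells: Drosophila bait and prey ORFs (from the FlyBi ORF collection) were co-transfected in quadruplicate, with two wells stimulated by erythropoietin. Interaction-dependent JAK-STAT activation was read out with a STAT-responsive firefly luciferase reporter. Positive calls use the 99th percentile of random reference set (RRS) scores within each batch […]. Batches Dvs01 and Dvs02 used the N-N configuration and Dvs04 the N-C configuration. Pairs come from FlyBi screens, CuraGen, DPiM, Finley Y2H, Lit-BM-16, Lit-BS-16 and RRS.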
# Adar = conditions: MAPPIT configuration: N-N; pair source set: RRS
# Protocol: as §1
# Ald1 = conditions: pair source set: Lit-BM-16
# Protocol: as §1
# Arc1 = conditions: MAPPIT configuration: N-N
# Protocol: as §1
# CG34382 = conditions: MAPPIT configuration: N-N; pair source set: Curagen_high_conf
# Protocol: as §1
# CG8441 = conditions: MAPPIT configuration: N-N; pair source set: Lit-BS-16
# Protocol: as §1
# Pbgd = conditions: MAPPIT configuration: N-N; pair source set: DPIM
# Protocol: as §1
# Arc2 = conditions: MAPPIT configuration: N-N; pair source set: screen_1
# Protocol: as §1
# 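Also: HEK293T cells with Epo stimulation, STAT-responsive firefly luciferase reporter, fold induction versus unstimulated cells divided by the larger fold induction of two negative controls lacking either bait or prey.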
binder,measurement,setting,value
CG12206 (protein) MAAITSNVSRLEPMRGISIIIESPEVATATPPPATTTATAEAEAATKQVAPTAKSNSNTEMSLKSQAAGMLLAFGDTAATAKDNLETSYDTAAKSTAAPETNKIYPQLLLRIGGEIAGATASAEAAASAATAAAATATSPTIISCNGEIAASQAAATAADTAATLQHNNTVKIQIESQGQQRTLGKQISVVKLNEGVEEMQQHMCYLVDTSGQYSPCETLDSGTGSDLENHPQQQQQPQQVRSPQLELHLQTTRLMVNEEADHKHSPLETPSPVPKRAYSLTDDSEECDESSNSSLSCDSLHSGGLLPTTLLRDIRFRERASGPLVTKINGRPLQFETDGYYTFHVREHENFRSFGSNSSTEYEAQHFTDEQPGEDFVGFRDIRTAGKLAGNSTIKSAKGTVRGVKNRVRNGVATFLQLQQPNVKNYMEKDVGKVVLYTTSMGIIRDTYAKCANVKKILRTLLIKFEERDIFMSVEYQQEMRERMQDETIRVPQLFVEGQLIGDANIVERLNESGELRQLLRPYKSIATAYTCQTCGGYRMLPCPACNGSKKSMHRNHFTAEFVALKCMNCDEVGLIKCPNC,MAPPIT interaction score,Act57B,1.77
GstZ2 (protein) MSTNLCPNASSSDIQPILYSYWRSSCSWRVRIAMNLKEIPYDIKPISLIKSGGEQHCNEYREVNPMEQVPALQIDGHTLIESVAIMHYLEETRPQRPLLPQDVHKRAKVREIVEIICSGIQPLQNLIVLIHVGEEKKKEWAQHWITRGFRAVEKALSTSAGKYCVGDEISMADCCLVPQVFNARRFHVDLRPYPIILRIDRELESNPAFRAAHPSNQPDCPPELPNK,MAPPIT interaction score,Adar,0.0763
Ald1 (protein) MTTYFNYPSKELQDELREIAQKIVAPGKGILAADESGPTMGKRLQDIGVENTEDNRRAYRQLLFSTDPKLAENISGVILFHETLYQKADDGTPFAEILKKKGIILGIKVDKGVVPLFGSEDEVTTQGLDDLAARCAQYKKDGCDFAKWRCVLKIGKNTPSYQSILENANVLARYASICQSQRIVPIVEPEVLPDGDHDLDRAQKVTETVLAAVYKALSDHHVYLEGTLLKPNMVTAGQSAKKNTPEEIALATVQALRRTVPAAVTGVTFLSGGQSEEEATVNLSAINNVPLIRPWALTFSYGRALQASVLRAWAGKKENIAAGQNELLKRAKANGDAAQGKYVAGSAGAGSGSLFVANHAY,MAPPIT interaction score,Ald1; MAPPIT configuration: N-C,1.2
same,MAPPIT interaction score,Ald1; MAPPIT configuration: N-N,4.7 (active)
Arc1 (protein) MAQLTQMTNEQLRELIEAVRAAAVGAAGSAAAAGGADASRGKGNFSACTHSFGGTRDHDVVEEFIGNIETYKDVEGISDENALKGISLLFYGMASTWWQGVRKEATTWKEAIALIREHFSPTKPAYQIYMEFFQNKQDDHDPIDTFVIQKRALLAQLPSGRHDEETELDLLFGLLNIKYRKHISRHSVHTFKDLLEQGRIIEHNNQEDEEQLATAKNTRGSKRTTRCTYCSFRGHTFDNCRKRQKDRQEEQHEE,MAPPIT interaction score,Arc1; pair source set: screen_1,4.55 (active)
same,MAPPIT interaction score,Arc1; pair source set: screen_2,3.68 (active)
same,MAPPIT interaction score,CG34382,0.00338
same,MAPPIT interaction score,CG8441,-0.34
same,MAPPIT interaction score,Pbgd,0.22
Arc2 (protein) MTQMSDEQFRIFIETIKSLGPIKEEPPSKGSFSNCTVRFSGQRDHDAVDEFINAVETYKEVEGISDKDALKGLPLLFKSIAVVWWKGVRRDAKTWSDALQLLRDHFSPTKPSYQIYMEIFETKQSYDEVIDSFICKQRALLAKLPEGRHDEETELDFIYGLMQPKYRESIPRHEVKTFRELLDRGRTVERTRH,MAPPIT interaction score,Arc2,6.05 (active)
